# Measured values reported in PubChem BioAssay (NCATS).
# Inconclusive results are not listed. A call without a number means that no potency is given here. The source made the active and inactive calls. Calls come from the whole dose curve; as a rule, active = well fitted inhibition curve with a large enough effect; inconclusive = small, poorly fitted or top-dose-only effect; inactive = no such curve, though single readings can be large or run the other way.
# Test system: Zika virus NS2B-NS3 protease (linked construct)
# Test: Primary screen NINDS Rhodamine qHTS for Zika virus inhibitors (AID 1347160); note: nearly all actives have a fitted effect of over 55% in size
# Details: purified NS2B-NS3 protease, Rhodamine110 substrate fluorescence; series mostly up to 57.1 µM
# Method in brief: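 Rhodamine110-peptide cleavage (1.5 µM substrate) by 25 nM linked NS2B-NS3 enzyme at pH 8.0 (Tris, Tween 20), after 15 min RT preincubation with compounds; 15-min fluorescence change normalized to controls and Hill-fitted.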
# Potency is the fitted concentration of half-maximal effect.
row,SMILES,Potency
1,O=S(=O)(NC1CCC(c2cc(F)ccc2F)(S(=O)(=O)c2ccc(Cl)cc2)CC1)C(F)(F)F (configuration not stated),12.6 µM (active)
2,C[C@@H](O)[C@H](NC(=O)c1ccc(C#Cc2ccc(CN3CCOCC3)cc2)cc1)C(=O)NO,inactive
3,C=C1C(=O)OC2/C=C(\CO)CC/C=C(\C=O)CC(OC(=O)CC(C)C)C12 (configuration not stated),inactive
4,Cc1noc(=O)c2ccc(NC(=O)C(O)(CC(C)(C)c3cccc4c3OCC4)C(F)(F)F)cc12 (configuration not stated),inactive
5,O=C(c1ccccc1)c1ccc2nc(NC(=O)c3csc(C4CCN(c5ncnc6ccsc56)CC4)n3)[nH]c2c1,inactive
6,COc1ccc(C[C@H](N)C(=O)N[C@@H]2[C@H](O)[C@H](n3cnc4c(N(C)C)ncnc43)O[C@@H]2CO)cc1,inactive
7,COc1ccc(/C=C/C(=O)O[C@@H]2[C@@H](O)[C@@H](O)[C@H](O[C@@H]3C=C(CO)[C@H]4[C@H](O[C@@H]5O[C@H](CO)[C@@H](O)[C@H](O)[C@H]5O)OC=C[C@H]43)O[C@H]2C)cc1O,inactive
